# According to PubChem BioAssay (EPA / NIEHS):
# Inconclusive results are not listed. The source made the active and inactive calls. The calls were made as follows, unless noted: active = hit-call score of the fitted dose curve at least 0.9, where 1 is the maximum; inconclusive = response in the unintended direction; inactive = score below 0.9.
# What was measured:
# [1] = test system: Sodium/Iodide Symporter (NIS), SLC5A5 (gene 6528); experiment: CPHEA_Stoker_NIS_Inhibition_RAIU: CPHEA's Radioactive Iodide Uptake (RAIU) Assay for Sodium/Iodide Symporter (NIS) Inhibition, Stoker and Laws Labs (AID 2283841)
# Procedure, shortened: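 HEK293T cells stably expressing human NIS (hNIS-HEK293T-EPA) were exposed to test chemicals at 0.001–100uM (0.5% final DMSO) with 125I at a final 329pM in HBSS/10mM HEPES pH 7.4. After 2 hours at room temperature and ice-cold washes, intracellular 125I was counted as CPM and normalized to DMSO wells.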
# [2] = CPHEA_Stoker_NIS_Cytotoxicity: Cytotoxicity Assessment for CPHEA's Radioactive Iodide Uptake (RAIU) Assay for Sodium/Iodide Symporter (NIS) Inhibition, Stoker and Laws Labs (AID 2283897);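 as to AC50: active means loss of ATP signal versus DMSO meaning cytotoxicity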
# Procedure, shortened: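 hNIS-HEK293T-EPA human kidney cells were exposed for 2 hours at room temperature to test chemicals (0.001–100uM, 0.5% final DMSO) in HEPES-buffered HBSS, pH 7.4. Viability was read as ATP content by luciferase bioluminescence, loss of signal versus DMSO.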
# [3] = molecular target: frog Thyroid hormone Receptor alpha (TRa), thra-a (gene 397942) (UniProt P15204); experiment: ATG_frTRa_XSP2: Attagene TRANS-FACTORIAL Multi-Species (XSP2) HepG2 Assay for frog Thyroid hormone Receptor alpha (TRa) (AID 2283839)
# Sequence of frog Thyroid hormone Receptor alpha (TRa), thra-a (gene 397942) (P15204 whole entry, looked up, the tested form may be a part): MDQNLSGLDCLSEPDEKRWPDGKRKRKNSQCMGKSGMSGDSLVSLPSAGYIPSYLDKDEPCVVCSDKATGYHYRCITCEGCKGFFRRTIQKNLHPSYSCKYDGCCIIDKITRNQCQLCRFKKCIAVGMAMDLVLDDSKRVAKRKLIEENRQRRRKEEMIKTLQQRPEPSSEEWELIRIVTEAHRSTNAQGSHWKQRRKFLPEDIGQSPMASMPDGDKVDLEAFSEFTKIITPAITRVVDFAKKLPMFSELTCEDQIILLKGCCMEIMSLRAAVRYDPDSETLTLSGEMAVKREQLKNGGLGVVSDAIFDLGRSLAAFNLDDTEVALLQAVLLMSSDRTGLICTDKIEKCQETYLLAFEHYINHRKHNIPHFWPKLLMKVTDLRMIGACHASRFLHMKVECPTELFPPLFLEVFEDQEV
# Procedure, shortened: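 Transfect HepG2 with multiple reporter units (GAL4-UAS), dose chemical, incubate 24 h. Isolate RNA, reverse-transcribe, PCR-amplify reporter, label with 6-FAM by primer extension, digest with HpaI, run capillary electrophoresis; induction scored against DMSO.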
# [4] = molecular target: human Thyroid hormone Receptor beta (TRb), THRB (gene 7068) (UniProt P10828); experiment: ATG_hTRb_XSP2: Attagene TRANS-FACTORIAL Multi-Species (XSP2) HepG2 Assay for human Thyroid hormone Receptor beta (TRb) (AID 2283840);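 also: actives raise reporter mRNA so potency reflects agonist-like gain of signal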
# Sequence of human Thyroid hormone Receptor beta (TRb), THRB (gene 7068) (P10828 whole entry, looked up, the tested form may be a part): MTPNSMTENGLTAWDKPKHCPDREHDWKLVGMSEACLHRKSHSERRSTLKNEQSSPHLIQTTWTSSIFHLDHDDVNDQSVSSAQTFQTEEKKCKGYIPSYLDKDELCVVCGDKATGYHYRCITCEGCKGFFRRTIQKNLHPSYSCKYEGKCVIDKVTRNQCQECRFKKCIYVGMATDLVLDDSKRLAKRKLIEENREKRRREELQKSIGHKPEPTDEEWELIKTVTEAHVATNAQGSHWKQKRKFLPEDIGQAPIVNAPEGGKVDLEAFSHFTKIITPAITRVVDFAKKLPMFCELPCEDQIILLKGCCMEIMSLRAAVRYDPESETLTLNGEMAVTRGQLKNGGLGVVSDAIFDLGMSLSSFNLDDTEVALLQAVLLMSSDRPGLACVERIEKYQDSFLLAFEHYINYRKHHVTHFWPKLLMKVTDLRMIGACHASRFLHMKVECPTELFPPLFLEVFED
# Procedure, shortened: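 Transient transfection of human HepG2 with multi-species NR-Gal4/GAL4-UAS reporter constructs; 24 h compound treatment; RNA isolation, reverse transcription, PCR and HpaI digest; capillary electrophoresis of labeled fragments; activity fitted upward versus DMSO.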
# [5] = CEETOX_H295R_11DCORT_noMTC: CeeTox H295R High-throughput Steroidogenesis Assay for 11-Deoxycortisol (11DCORT), maximum tolerated concentration (MTC) filtered results only (AID 2283911; active = hit-call score of the fitted dose curve at least 0.9, where 1 is the maximum; inactive = score below 0.9); settings: actives raise or lower the signal
# Procedure, shortened: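 Steroidogenesis was stimulated in H295R cells with 10 uM forskolin for 48 h before a 48 h chemical exposure. Secreted 11-deoxycortisol was measured by tandem mass spectrometry and fitted bidirectionally against DMSO controls.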
# [6] = CEETOX_H295R_OHPREG_noMTC: CeeTox H295R High-throughput Steroidogenesis Assay for OH-Pregnenolone (OHPREG), maximum tolerated concentration (MTC) filtered results only (AID 2283912; active = hit-call score of the fitted dose curve at least 0.9, where 1 is the maximum; inactive = score below 0.9); settings: actives raise or lower the signal
# Procedure, shortened: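 H295R cells prestimulated 48 h with 10 uM forskolin, then exposed 48 h to compound (0.1% DMSO). 17alpha-hydroxypregnenolone in medium measured by MTBE extraction and HPLC-MS/MS; bidirectional fit vs DMSO, concentrations not MTT/MTC-filtered.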
# [7] = CEETOX_H295R_OHPROG_noMTC: CeeTox H295R High-throughput Steroidogenesis Assay for OH-Progesterone (OHPROG), maximum tolerated concentration (MTC) filtered results only (AID 2283914; active = hit-call score of the fitted dose curve at least 0.9, where 1 is the maximum; inactive = score below 0.9); settings: actives raise or lower the signal
# Procedure, shortened: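 H295R cells prestimulated 48 h with 10 uM forskolin, then exposed 48 h to chemical (0.1% DMSO final). 17alpha-hydroxyprogesterone in medium quantified by HPLC-MS/MS after MTBE extraction; bidirectional fitting versus DMSO, concentrations not MTC-filtered.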
# [8] = CEETOX_H295R_CORTISOL_noMTC: CeeTox H295R High-throughput Steroidogenesis Assay for Cortisol, maximum tolerated concentration (MTC) filtered results only (AID 2283916; active = hit-call score of the fitted dose curve at least 0.9, where 1 is the maximum; inactive = score below 0.9); settings: actives raise or lower the signal
# Procedure, shortened: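 H295R human adrenal cells prestimulated 48 h with 10 uM forskolin, then exposed 48 h to chemical in 0.1% DMSO; cortisol in medium quantified by HPLC-MS/MS; bidirectional fit vs DMSO baseline, concentrations not MTT-filtered for MTC.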
# [9] = CEETOX_H295R_CORTIC_noMTC: CeeTox H295R High-throughput Steroidogenesis Assay for Corticosterone (CORTIC), maximum tolerated concentration (MTC) filtered results only (AID 2283917; active = hit-call score of the fitted dose curve at least 0.9, where 1 is the maximum; inactive = score below 0.9); settings: actives raise or lower the signal
# Procedure, shortened: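 H295R adrenal cells pre-stimulated 48 h with 10 uM forskolin, then exposed 48 h to chemical in 0.1% DMSO; corticosterone in medium quantified by HPLC-MS/MS, fitted bidirectionally versus DMSO without MTT-based concentration filtering.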
# [10] = CEETOX_H295R_ANDR_noMTC: CeeTox H295R High-throughput Steroidogenesis Assay for Androstenedione (ANDR), maximum tolerated concentration (MTC) filtered results only (AID 2283915; active = hit-call score of the fitted dose curve at least 0.9, where 1 is the maximum; inactive = score below 0.9); settings: actives raise or lower the signal
# Procedure, shortened: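 H295R cells, passage 10 or below, prestimulated 48 h with 10 uM forskolin, then exposed 48 h to chemical in 0.1% DMSO. Medium androstenedione extracted with MTBE, quantified by HPLC-MS/MS; concentrations not MTC-filtered; bidirectional fit versus DMSO.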
structure (smiles),measurement,setting,value
OCCCC(F)(F)C(F)(F)C(F)(F)C(F)(F)C(F)(F)C(F)(F)C(F)(F)F,outcome,[1],inactive
CC(Cc1ccc(O)c(O)c1)C(C)Cc1ccc(O)c(O)c1 (stereo not given),AC50,[2],84 µM (active)
Cc1ccc(S(=O)(=O)OCC(F)(F)C(F)(F)C(F)(F)C(F)(F)C(F)(F)C(F)F)cc1,outcome,[1],inactive
O=S(=O)(O)C(F)(F)C(F)(F)C(F)(F)C(F)(F)C(F)(F)C(F)(F)C(F)(F)F,AC50,[1],2.31 µM (active)
C#C[C@]1(O)CC[C@H]2[C@@H]3CCc4cc(OC)ccc4[C@H]3CC[C@@]21C,outcome,[3],inactive
same,AC50,[4],0.0262 µM (active)
CC(C)OC(=O)c1ccccc1C(=O)OC(C)C,outcome,[5],inactive
same,outcome,[6],inactive
same,outcome,[7],inactive
same,outcome,[8],inactive
same,outcome,[9],inactive
CCCCCCCOC(=O)c1ccccc1C(=O)OCCCCCCC,outcome,[5],inactive
same,outcome,[6],inactive
same,outcome,[7],inactive
same,outcome,[10],inactive
same,outcome,[8],inactive
same,outcome,[9],inactive
COC(=O)C1CCC(C(=O)OC)CC1 (stereo not given),outcome,[6],inactive
same,outcome,[7],inactive
FC(F)(F)C(F)(F)C(F)(F)C(F)(F)CCI,outcome,[1],inactive
O=C(OCCOCCOCCOC(=O)c1ccccc1)c1ccccc1,outcome,[3],inactive
same,outcome,[4],inactive
same,outcome,[1],inactive
same,outcome,[2],inactive
C=CC(=O)OCC(F)(F)C(F)(F)C(F)(F)C(F)(F)COC(=O)C=C,outcome,[1],inactive
O=C(CC(=O)C(F)(F)C(F)(F)F)C(F)(F)F,AC50,[1],9.92 µM (active)
O=C(O)C(F)(F)C(F)(F)C(F)(F)C(F)(F)C(F)(F)C(F)(F)C(F)(F)C(F)(F)C(F)(F)C(F)F,AC50,[1],21.7 µM (active)
CCCCCCOC(=O)c1ccccc1O,outcome,[1],inactive
same,outcome,[2],inactive
C=CC(=O)OCC(F)(F)C(F)(F)C(F)(F)C(F)(F)C(F)(F)C(F)(F)C(F)(F)F,outcome,[1],inactive
O=C(O)C(F)(F)C(F)(F)C(F)(F)C(F)(F)C(F)(F)C(F)(F)C(F)(F)C(F)(F)C(F)(F)C(F)(F)C(F)(F)C(F)(F)F,outcome,[1],inactive
O=C(O)C(F)(F)C(F)(F)C(F)(F)C(F)(F)C(F)(F)C(F)(F)C(F)(F)C(F)(F)C(F)(F)C(F)(F)C(F)(F)C(F)(F)C(F)(F)F,outcome,[1],inactive
OCC(F)(F)C(F)(F)C(F)(F)C(F)(F)C(F)(F)C(F)F,outcome,[1],inactive
OCC(F)(F)C(F)(F)C(F)(F)C(F)(F)C(F)(F)C(F)(F)F,outcome,[1],inactive
c1ccc(B(c2ccccc2)c2ccccc2)cc1,outcome,[3],inactive
same,outcome,[4],inactive
O=S(=O)(OCCOC(F)(F)F)C(F)(F)F,outcome,[1],inactive
C(=C(c1ccccc1)c1ccccc1)c1ccccc1,outcome,[3],inactive
same,outcome,[4],inactive
same,outcome,[1],inactive
same,outcome,[2],inactive
FC(F)(F)C(F)(F)C(F)(F)N(C(F)(F)C(F)(F)C(F)(F)F)C(F)(F)C(F)(F)C(F)(F)F,outcome,[1],inactive
C=C(C)C(=O)OCC(F)(F)C(F)(F)C(F)(F)C(F)(F)C(F)(F)C(F)(F)C(F)(F)F,outcome,[1],inactive
O=C(O)C(F)(F)C(F)(F)C(F)(F)C(F)(F)C(F)(F)C(F)(F)C(F)(F)C(F)(F)Cl,AC50,[1],33.6 µM (active)
FC(F)(F)C(F)(F)C(F)(F)C(F)(F)C(F)(F)CCI,AC50,[1],13.3 µM (active)
